Results taken from PubChem BioAssay AID1159580 (chemical genetic matrix, 2015).
“And” between values parts separate entries of the source, which are not always exact repeats. Equal entries are not always repeated. Hit rate of the full screen: of about 5,500 compounds, about 2,000 (36%) were called active. About 18% were inconclusive and are not listed. No stated cut-off is given here; in the data, active means normalized growth mostly below about 0.91 (no sharp cut-off); inconclusive means no clear call, values can overlap the other calls; inactive means mostly above about 0.92. The list shows a part of the results.

Test: chemical genetic growth profiling, strain panel (AID 1159580);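 further: tested at 20 µM; growth read once vehicle control cultures reached saturation at 30 °C; 1 = growth at the plate median or of vehicle wells; lower values mean less growth of the strain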
Conditions: S. cerevisiae deletion strains, growth OD

Measured: normalized growth

CC1(C)S[C@@H]2[C@H](NC(=O)[C@H](N)c3ccccc3)C(=O)N2[C@H]1C(=O)O
inactive: locus YAL021C, strain ccr4, hits give low values 0.98 | locus YAL026C, strain drs2, hits give low values 0.971 | locus YAL030W, strain snc1, hits give low values 0.987 | locus YBL061C, strain skt5, hits give low values 0.973 | locus YBR009C, strain hhf1, hits give low values 1 | locus YBR021W, strain FUR4, hits give low values 1.01 | locus YBR023C, strain chs3, hits give low values 0.967 | locus YBR171W, strain sec66, hits give low values 0.977 | locus YBR229C, strain ROT2, hits give low values 1.01 | locus YBR231C, strain swc5, hits give low values 0.999 | locus YBR279W, strain paf1, hits give low values 0.954 | locus YCL011C, strain gbp2, hits give low values 0.95 | locus YCL016C, strain dcc1, hits give low values 0.942 | locus YCL029C, strain bik1, hits give low values 0.998 | locus YCL061C, strain MRC1, hits give low values 0.973 | locus YCL069W, strain vba3, hits give low values 0.98 | locus YCR088W, strain abp1, hits give low values 0.975 | locus YDL005C, strain med2, hits give low values 0.979 | locus YDL035C, strain GPR1, hits give low values 1.02 | locus YDL040C, strain nat1, hits give low values 0.971 | locus YDL074C, strain BRE1, hits give low values 1.01 | locus YDL101C, strain DUN1, hits give low values 1.01 | locus YDL134C, strain PPH21, hits give low values 1.01 | locus YDL185W, strain tfp1, hits give low values 1 | locus YDL192W, strain arf1, hits give low values 1.03 | locus YDR001C, strain nth1, hits give low values 0.971 | locus YDR069C, strain doa4, hits give low values 0.965 | locus YDR101C, strain arx1, hits give low values 1.01 | locus YDR137W, strain rgp1, hits give low values 0.945 | locus YDR150W, strain NUM1, hits give low values 1.02 | locus YDR159W, strain sac3, hits give low values 0.981 | locus YDR162C, strain NBP2, hits give low values 1.03 | locus YDR195W, strain ref2 0.961 | locus YDR297W, strain sur2, hits give low values 0.976 | locus YDR318W, strain mcm21, hits give low values 1.01 | locus YDR334W, strain swr1, hits give low values 0.961 | locus YDR335W, strain msn5, hits give low values 0.948 | locus YDR388W, hits give low values 1 | locus YDR392W, strain spt3, hits give low values 0.888 | locus YDR502C, strain sam2, hits give low values 1.01 | locus YEL003W, strain gim4, hits give low values 0.98 | locus YEL037C, strain rad23, hits give low values 0.979 | locus YEL061C, strain CIN8 (second series), hits give low values 0.97 | locus YEL061C, strain CIN8, hits give low values 1.01 | locus YER015W, strain faa2, hits give low values 0.961 | locus YER016W, strain bim1, hits give low values 0.955 | locus YER110C, hits give low values 0.991 | locus YER111C, strain swi4, hits give low values 0.96 | locus YER155C, strain BEM2 (second series), hits give low values 1.03 | locus YER155C, strain BEM2, hits give low values 1 | locus YER167W, strain BCK2, hits give low values 1.01 | locus YFR010W, strain ubp6, hits give low values 0.996 | locus YGL078C, strain dbp3, hits give low values 0.999 | locus YGL086W, strain mad1, hits give low values 1 | locus YGL167C, strain pmr1, hits give low values 0.987 | locus YGL173C, strain kem1, hits give low values 0.984 | locus YGL227W, strain vid30, hits give low values 0.974 | locus YGL240W, strain doc1, hits give low values 0.991 | locus YGL248W, strain PDE1, hits give low values 1.02 | locus YGL253W, strain hxk2, hits give low values 0.944 | locus YGR135W, strain pre9, hits give low values 1.01 | locus YGR229C, strain SMI1, hits give low values 1.03 | locus YGR252W, strain gcn5, hits give low values 1.03 | locus YHR013C, strain ard1, hits give low values 0.938 | locus YHR027C, strain rpn1, hits give low values 0.97 | locus YHR030C, strain SLT2, hits give low values 1.01 and 1.03 | locus YHR079C, strain IRE1 (second series), hits give low values 1 | locus YHR079C, strain IRE1, hits give low values 1.03 | locus YHR094C, strain hxt1, hits give low values 0.994 | locus YHR129C, strain ARP1, hits give low values 1.01 | locus YHR142W, strain chs7, hits give low values 0.924 | locus YHR200W, strain rpn10, hits give low values 1 | locus YIL066C, strain RNR3, hits give low values 1.03 | locus YIL073C, strain SPO22, hits give low values 1.04 | locus YIL125W, strain kgd1, hits give low values 1 | locus YIR030C, strain dcg1, hits give low values 1.01 | locus YJL092W, strain hpr5, hits give low values 0.973 | locus YJL095W, strain BCK1 (second series), hits give low values 0.989 | locus YJL095W, strain BCK1, hits give low values 1.01 and 1.04 | locus YJL115W, strain asf1, hits give low values 0.94 | locus YJL129C, strain trk1, hits give low values 0.913 | locus YJL134W, strain LCB3, hits give low values 1.01 | locus YJL154C, strain vps35, hits give low values 0.97 | locus YJL164C, strain tpk1, hits give low values 0.977 | locus YJL166W, strain qcr8, hits give low values 0.998 | locus YJL168C, strain set2, hits give low values 1 | locus YJL187C, strain SWE1 (second series), hits give low values 1 | locus YJL187C, strain SWE1, hits give low values 0.988
